# From PubChem BioAssay
# Activity calls are given as the source filed them.
# What was measured:
# [1] = biological target: Albumin (Bos taurus) (UniProt P02769); assay: bovine serum albumin binders on microarray, profiling panel, artefact control for SMM control protein annotation, biochemical, small-molecule microarray, Alexa647 label, 635/667 nm fluorescence (AID 1118); details: BSA-A647 binding, fluorescence 635 nm, higher = more signal;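 note: score merges 667 nm emission intensity and signal-to-noise per printed compound spot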
# [2] = small-molecule microarray binders of probe aXIP, primary screen, biochemical, NeuroSMM set, 635/667 nm fluorescence (AID 1119); details: higher = more signal, called active from +8 up or from −8 down unless noted;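 note: probe is the protein aXip251-270 applied at 1 µg/mL to compound-printed slides; binding of probe to printed compounds measured as 667 nm fluorescence plus signal to noise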
# [3] = small-molecule binders of probe aNOTCH3, primary screen, biochemical, small-molecule microarray, 635/667 nm fluorescence (AID 1120); details: higher = more signal; small-molecule microarray, probe aNOTCH3, fluorescence unless noted;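 note: probe is a biotin-tagged antibody raised against NOTCH3 rather than NOTCH3 protein; score merges spot fluorescence near 667 nm with spot signal to noise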
# [4] = small-molecule binders of probe aNOTCH2, primary screen, biochemical, small-molecule microarray, 635/667 nm fluorescence (AID 1121); details: higher = more signal; small-molecule microarray, probe aNOTCH2, fluorescence unless noted;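 note: score merges feature fluorescence read at 667 nm with its signal to noise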
# [5] = biological target: Carbonic anhydrase 2 (Homo sapiens) (UniProt P00918); assay: CAII small-molecule binders, profiling panel, biochemical, small-molecule microarray, Alexa647-labelled CAII (AID 1122); details: CAII-A647 binding fluorescence, higher = more signal
# [6] = COS7 lysate on small-molecule microarray, probe aHis, 635 nm (AID 1123); details: higher = more signal; small-molecule microarray, COS7 cell lysate, probe aHis, fluorescence unless noted;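 note: z-score combines 667nm fluorescence intensity with signal-to-noise per printed compound spot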
# [7] = compound binding in COS7 lysate, probe aLAP1, primary screen, cell lysate, small-molecule microarray (AID 1124); details: higher = more signal; small-molecule microarray, COS7 cell lysate, probe aLAP1, fluorescence unless noted;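 note: lysate comes from COS7 cells expressing LAP1 and is applied at 0.3 µg/mL; score merges spot fluorescence near 667 nm with signal-to-noise over triplicate slides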
# [8] = test system: Sam68 (KHDRBS1); assay: Sam68 small-molecule binders, primary screen, biochemical, small-molecule microarray, 635 nm fluorescence (AID 1125); details: small-molecule microarray binding, higher = more signal;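 note: score merges 667 nm channel intensity with signal to noise over triplicate slides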
# [9] = test system: Chordin-like protein 2 (CHRDL2); assay: CHRDL2 small-molecule binders, primary screen, biochemical, small-molecule microarray, 635 nm fluorescence (AID 1126); details: small-molecule microarray binding, fluorescence 635 nm; higher = more signal;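 note: printed compound slides probed with Chrdl2 protein at 4 µg/mL for 1 h at 4 C; score merges 667 nm emission intensity with signal to noise over three replicate slides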
# [10] = biological target: Concanavalin-A (Canavalia ensiformis) (UniProt P02866); assay: ConA small-molecule binders, primary screen, artefact control for SMM control protein annotation, biochemical, small-molecule microarray, Alexa647 label, 635 nm (AID 1127); details: ConA-A647 binding fluorescence, higher = more signal;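 note: z combines 667 nm emission intensity with signal-to-noise across three replicate slides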
# [11] = anti-His antibody binders, primary screen, artefact control for SMM control protein annotation, biochemical, small-molecule microarray, 635 nm fluorescence (AID 1128); details: anti-His Alexa647 antibody binding, higher = more signal;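 note: score merges feature fluorescence with signal-to-noise for each printed compound spot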
# [12] = test system: Human papillomavirus type 1a E7 protein (residues 1-88); assay: HPV1a E7 small-molecule binders, primary screen, biochemical, small-molecule microarray, residues 1-88, 635 nm (AID 1129); details: small-molecule microarray binding, fluorescence 635 nm; higher = more signal
# [13] = biological target: Focal adhesion kinase 1 (Homo sapiens) (UniProt Q05397); assay: small-molecule microarray binders of FAK, primary screen, biochemical, 635/667 nm fluorescence, BSA, DTT (AID 1130); details: PTK2 binding, 635 nm fluorescence, higher = more signal;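 note: composite of spot emission at 667 nm and signal to noise over triplicate slides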
# [14] = test system: Fibrinogen (Alexa647-labelled); assay: fibrinogen binders on compound microarrays, profiling panel, artefact control for SMM control-protein annotation, biochemical, small-molecule microarray, 635/667 nm fluorescence (AID 1131); details: fibrinogen-A647 binding fluorescence, higher = more signal;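 note: z-score merges 667 nm fluorescence with per-spot signal-to-noise over triplicate slides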
# [15] = biological target: Follistatin (Homo sapiens) (UniProt P19883); assay: follistatin binders on small-molecule microarrays, primary screen, biochemical, small-molecule microarray, 635/667 nm fluorescence (AID 1132); details: FST binding, 635 nm fluorescence, higher = more signal
# [16] = biological target: Fibroblast growth factor 2 (Homo sapiens) (UniProt P09038); assay: FGF2 binders on small-molecule microarrays, primary screen, biochemical, small-molecule microarray, 635/667 nm fluorescence (AID 1133); details: small-molecule microarray binding, FGF2, fluorescence 635/667; higher = more signal
# [17] = mitochondrial membrane potential change in A549 cells, profiling panel, cell-based, JC-1 fluorescence, basal, 24 h, 100 nL (AID 1138); details: higher = more signal;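 note: A549 lung adenocarcinoma cells under basal conditions with no added stimulus; test concentration not given here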
# [18] = test system: Lefty1; assay: Lefty1 binders on small-molecule microarrays, primary screen, biochemical, small-molecule microarray, 635/667 nm fluorescence (AID 1139); details: small-molecule microarray binding, fluorescence 635/667; higher = more signal
# [19] = test system: wheat germ agglutinin (Triticum aestivum), Alexa647-labelled; assay: wheat germ agglutinin binders on compound microarrays, profiling panel, artefact control for SMM control-protein annotation, biochemical, small-molecule microarray, 635/667 nm fluorescence (AID 1140); details: WGA-A647 binding, 635 nm fluorescence, higher = more signal;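 note: score merges 667 nm feature emission with signal to noise over triplicate slides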
# [20] = biological target: Luciferin 4-monooxygenase (Photinus pyralis) (UniProt P08659); assay: firefly luciferase enzyme inhibitors, primary screen, biochemical, luminescence, purified enzyme, 2006 set (AID 1141); details: SteadyGlo luminescence, 30 min; higher = more signal, called active from +8 up or from −8 down unless noted;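 note: cell-free assay with purified firefly luciferase at 100 ng per well in PBS; test concentration not given here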
# Luciferin 4-monooxygenase (Photinus pyralis), sequence (P08659 whole entry, looked up): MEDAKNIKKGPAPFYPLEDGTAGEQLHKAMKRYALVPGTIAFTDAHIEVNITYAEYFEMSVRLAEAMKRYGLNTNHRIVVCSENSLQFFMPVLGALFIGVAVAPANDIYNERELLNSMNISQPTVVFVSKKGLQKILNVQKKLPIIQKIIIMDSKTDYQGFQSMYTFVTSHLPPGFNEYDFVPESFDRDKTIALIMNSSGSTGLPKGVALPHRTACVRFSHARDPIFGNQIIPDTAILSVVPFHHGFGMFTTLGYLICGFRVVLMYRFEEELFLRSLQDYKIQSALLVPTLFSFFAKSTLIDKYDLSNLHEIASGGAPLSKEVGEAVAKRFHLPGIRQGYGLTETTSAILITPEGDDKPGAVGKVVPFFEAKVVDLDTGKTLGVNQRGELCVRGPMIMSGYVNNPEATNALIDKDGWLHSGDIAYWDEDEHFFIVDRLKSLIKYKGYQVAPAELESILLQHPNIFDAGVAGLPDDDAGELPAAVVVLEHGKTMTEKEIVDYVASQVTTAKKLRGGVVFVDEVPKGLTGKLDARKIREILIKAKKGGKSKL
# Concanavalin-A (Canavalia ensiformis), sequence (P02866 whole entry, looked up): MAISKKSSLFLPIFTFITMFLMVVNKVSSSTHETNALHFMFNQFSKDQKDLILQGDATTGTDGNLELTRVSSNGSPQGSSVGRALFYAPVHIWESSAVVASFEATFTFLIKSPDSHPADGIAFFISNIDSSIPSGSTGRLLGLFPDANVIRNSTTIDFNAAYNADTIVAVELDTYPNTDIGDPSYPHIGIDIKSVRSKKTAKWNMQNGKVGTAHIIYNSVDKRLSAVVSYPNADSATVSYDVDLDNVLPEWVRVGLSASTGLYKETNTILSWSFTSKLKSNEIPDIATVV
# Follistatin (Homo sapiens), sequence (P19883 whole entry, looked up): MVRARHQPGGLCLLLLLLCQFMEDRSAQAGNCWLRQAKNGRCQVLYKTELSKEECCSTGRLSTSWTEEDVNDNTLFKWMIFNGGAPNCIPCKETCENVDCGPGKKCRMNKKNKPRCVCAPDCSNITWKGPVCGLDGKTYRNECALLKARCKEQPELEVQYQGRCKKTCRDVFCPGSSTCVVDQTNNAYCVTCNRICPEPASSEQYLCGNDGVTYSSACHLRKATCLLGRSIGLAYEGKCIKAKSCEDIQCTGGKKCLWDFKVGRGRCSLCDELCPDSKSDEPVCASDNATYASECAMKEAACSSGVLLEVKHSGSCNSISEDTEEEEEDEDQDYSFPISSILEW
# Fibroblast growth factor 2 (Homo sapiens), sequence (P09038 whole entry, looked up): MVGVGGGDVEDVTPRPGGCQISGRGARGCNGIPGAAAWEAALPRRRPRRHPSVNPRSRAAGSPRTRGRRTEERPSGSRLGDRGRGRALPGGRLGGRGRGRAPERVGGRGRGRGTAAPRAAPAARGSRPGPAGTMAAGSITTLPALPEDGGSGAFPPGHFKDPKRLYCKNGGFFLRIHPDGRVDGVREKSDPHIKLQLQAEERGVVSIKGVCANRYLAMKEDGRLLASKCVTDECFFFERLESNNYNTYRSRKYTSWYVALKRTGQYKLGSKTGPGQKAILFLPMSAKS
# Albumin (Bos taurus), sequence (P02769 whole entry, looked up): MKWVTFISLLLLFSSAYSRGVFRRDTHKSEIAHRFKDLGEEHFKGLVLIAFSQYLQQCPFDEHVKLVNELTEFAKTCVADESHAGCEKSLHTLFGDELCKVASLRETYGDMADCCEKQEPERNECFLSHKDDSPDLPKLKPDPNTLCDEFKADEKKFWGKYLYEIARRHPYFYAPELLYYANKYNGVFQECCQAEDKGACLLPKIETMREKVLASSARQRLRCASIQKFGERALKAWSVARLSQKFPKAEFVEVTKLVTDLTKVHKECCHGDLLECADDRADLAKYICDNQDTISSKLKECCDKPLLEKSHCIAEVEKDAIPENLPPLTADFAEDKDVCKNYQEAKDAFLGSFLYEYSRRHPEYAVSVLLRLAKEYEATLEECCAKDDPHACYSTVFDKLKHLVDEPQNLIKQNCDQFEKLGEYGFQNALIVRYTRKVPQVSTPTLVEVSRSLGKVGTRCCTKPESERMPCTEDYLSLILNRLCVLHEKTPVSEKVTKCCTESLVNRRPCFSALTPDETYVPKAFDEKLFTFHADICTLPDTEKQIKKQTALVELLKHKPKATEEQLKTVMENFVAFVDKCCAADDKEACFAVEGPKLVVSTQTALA
# Focal adhesion kinase 1 (Homo sapiens), sequence (Q05397 whole entry, looked up): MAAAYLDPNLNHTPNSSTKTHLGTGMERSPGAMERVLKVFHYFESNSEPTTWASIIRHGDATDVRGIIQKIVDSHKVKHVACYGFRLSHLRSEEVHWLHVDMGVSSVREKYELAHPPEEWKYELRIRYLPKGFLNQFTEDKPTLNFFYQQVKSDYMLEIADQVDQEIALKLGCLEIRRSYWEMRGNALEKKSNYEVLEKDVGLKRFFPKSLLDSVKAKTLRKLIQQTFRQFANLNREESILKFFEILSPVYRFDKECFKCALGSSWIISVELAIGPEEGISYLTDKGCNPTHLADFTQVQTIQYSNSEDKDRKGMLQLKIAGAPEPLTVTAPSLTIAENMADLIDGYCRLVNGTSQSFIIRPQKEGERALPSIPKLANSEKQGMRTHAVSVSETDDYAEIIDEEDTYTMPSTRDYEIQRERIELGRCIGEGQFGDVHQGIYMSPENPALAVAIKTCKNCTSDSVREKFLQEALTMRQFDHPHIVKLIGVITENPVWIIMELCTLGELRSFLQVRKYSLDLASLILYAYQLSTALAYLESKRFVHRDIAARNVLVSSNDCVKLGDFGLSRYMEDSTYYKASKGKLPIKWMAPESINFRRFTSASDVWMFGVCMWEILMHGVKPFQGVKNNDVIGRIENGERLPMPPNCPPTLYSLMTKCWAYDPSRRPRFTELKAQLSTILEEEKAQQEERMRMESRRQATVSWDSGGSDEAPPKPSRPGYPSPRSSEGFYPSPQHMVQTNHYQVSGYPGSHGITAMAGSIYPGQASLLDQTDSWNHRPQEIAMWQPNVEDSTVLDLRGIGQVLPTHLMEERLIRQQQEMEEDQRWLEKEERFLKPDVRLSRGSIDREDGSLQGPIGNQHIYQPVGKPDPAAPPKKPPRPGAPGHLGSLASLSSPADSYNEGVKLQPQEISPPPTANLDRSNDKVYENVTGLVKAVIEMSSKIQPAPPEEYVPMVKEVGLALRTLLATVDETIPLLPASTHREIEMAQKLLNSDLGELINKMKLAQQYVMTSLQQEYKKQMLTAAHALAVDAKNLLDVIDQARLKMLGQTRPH
Structure (SMILES),composite z-score [1],composite Z-score [2],composite z-score [3],composite z-score [4],composite z-score [5],composite z-score [6],composite z-score [7],composite z-score [8],composite z-score [9],composite z-score [10],composite z-score [11],composite z-score [12],composite z-score [13],composite z-score [14],composite z-score [15],composite z-score [16],z-score [17],composite z-score [18],composite z-score [19],z-score [20]
O=P(c1ccccc1)(c1ccccc1)N1CC2(CC2)CC(O)(c2ccccc2)C1 (stereo not given),0.498,0.284 (inactive),0.392,0.193,0.835,3.3,1.19,0.584,-0.31,0.462,1.11,0.805,1.26,0.77,-0.541,-0.955,0.542,-1.17,0.546,2.44 (inactive)
CCCC[C@@H]1C[C@H]1[C@@H](NP(=O)(c1ccccc1)c1ccccc1)c1ccc(Cl)cc1,0.708,0.198 (inactive),0.092,-0.0684,0.307,0.807,-0.162,-0.331,-0.226,0.302,1.23,-0.212,0.343,-0.741,-1.38,-0.748,0.179,-1.83,0.319,0.183 (inactive)
COC(=O)[C@@]1(Cc2ccccc2)[C@H]2c3cc(C(=O)N(C)C)n(C)c3C[C@H]2CN1C(=O)c1ccccc1,0.958,-0.183 (inactive),0.165,0.111,0.839,3.26,1.29,-0.299,-0.652,0.396,1.18,0.898,0.144,0.84,-0.21,0.125,-0.0935,-0.627,0.668,1.59 (inactive)
COc1cc2c(cc1O)C=[N+](C)CC2,0.502,-0.296 (inactive),-0.0377,-0.133,0.329,-0.4,-0.93,-1.67,0.185,-1.48,1.02,-0.662,-0.0048,-1.32,0.469,1.17,1.28,0.495,-0.252,-0.556 (inactive)
C[C@@H]1OC=C2[C@@H](O)[C@H]3O[C@H]3C(=O)[C@]23[C@H]1[C@H]1C2=C([C@@H](O)[C@H]4O[C@H]4C2=O)[C@@H]3O[C@@H]1C,-0.745,0.278 (inactive),-0.063,-0.147,-0.355,-0.934,-0.266,-1.86,0.584,-0.66,-0.317,-0.556,-0.171,-0.559,0.0982,0.0979,0.774,0.277,-0.351,-0.563 (inactive)
